Most compounds without a hit are left out; they make up all but 12% or so of the library.
G9a inh: qHTS Assay for Inhibitors of Histone Lysine Methyltransferase G9a; Potency, µM (highest dose often 102 µM), without a hit: at the top dose activity, negative = inhibition, actives largely listed as inhibitors; hit rate 8.8% among 350,000; Histone-lysine N-methyltransferase EHMT2 (Homo sapiens), Q96KQ7; G9a H3K9 monomethylation, AlphaScreen, 2 h; AID 504332, 2011; further: on the % scale 0 is the no-effect control and ±100 the full control effect; nearly all actives have a fitted effect of over 75% in size
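AlphaScreen detection with an anti-monomethyl H3K9 antibody quantified product after a 2 h room-temperature reaction containing 500 nM biotinylated H3K9 peptide, 20 µM SAM and 20 nM enzyme, which had been preincubated 15 min with compound.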
JMJD2A Tudor: qHTS Assay for Inhibitors of JMJD2A-Tudor Domain. Lysine-specific demethylase 4A (Homo sapiens), O75164. AlphaScreen JMJD2A-Tudor / H3K4me3 peptide binding. Potency, µM (doses to about 114 µM), inactives show at the top dose activity change, negative = inhibition, usual class: inhibitors. hit rate 4.4% among 390,000. AID 504339, 2011; further: on the % scale 0 is the no-effect control and ±100 the full control effect; nearly all actives have a fitted effect of over 50% in size
Sfp PPTase inh: qHTS Assay for Inhibitors of Bacillus subtilis Sfp phosphopantetheinyl transferase (PPTase). AID 1490, 2009. 4'-phosphopantetheinyl transferase ffp (Bacillus subtilis), Q9F4F7. hit rate 3.5% among 310,000. Biochemical Sfp PPTase activity, qHTS. Potency, µM, for inactives: largest response in the series, negative = inhibition, usual class: inhibitors;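 further: the enzyme is Sfp with the accession as filed and its product quenches rhodamine fluorescence; 0% = enzyme reaction without inhibitor and -100% = no enzyme wells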
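With Hepes-Na pH 7.6 buffer containing 10 mM MgCl2, Sfp (15 nM) modified BHQ-2-YbbR (12.5 uM) using rhodamine-CoA (5 uM). Two reads 30 minutes apart at 525/598 nm yielded each well's rate.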
HP1b chromo inh: HTS for Inhibitors of HP1-beta Chromodomain Interactions with Methylated Histone Tails; hit rate 0.56% among 390,000; AlphaScreen HP1-beta / biotin-H3K9me3 peptide binding; Potency, µM (highest dose often 114 µM), for inactives: top-dose activity change, negative = inhibition, hits mostly inhibitors; further: nearly all actives have a fitted effect of over 70% in size
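Compound inhibition of the preformed complex between 50 nM HP1-beta and 50 nM biotinylated H3K9me3 peptide was read by AlphaScreen. Buffer was PBS pH 7.4 with 0.01% Tween-20. Incubations ran 30 min at room temperature, with 10 ug/mL donor/acceptor beads.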
BAZ2B block: qHTS Assay for Inhibitors of BAZ2B. AlphaScreen BAZ2B-H3K14Ac peptide displacement. Potency, µM (doses to about 114 µM), without a hit: at the top dose activity change, negative = inhibition, most hits filed as inhibitors. hit rate 4.4% among 360,000. Bromodomain adjacent to zinc finger domain protein 2B (Homo sapiens), Q9UIF8; further: on the % scale 0 is the no-effect control and ±100 the full control effect; nearly all actives have a fitted effect of over 60% in size
Target sequence (Q9UIF8 whole entry, looked up, the tested form may be a part): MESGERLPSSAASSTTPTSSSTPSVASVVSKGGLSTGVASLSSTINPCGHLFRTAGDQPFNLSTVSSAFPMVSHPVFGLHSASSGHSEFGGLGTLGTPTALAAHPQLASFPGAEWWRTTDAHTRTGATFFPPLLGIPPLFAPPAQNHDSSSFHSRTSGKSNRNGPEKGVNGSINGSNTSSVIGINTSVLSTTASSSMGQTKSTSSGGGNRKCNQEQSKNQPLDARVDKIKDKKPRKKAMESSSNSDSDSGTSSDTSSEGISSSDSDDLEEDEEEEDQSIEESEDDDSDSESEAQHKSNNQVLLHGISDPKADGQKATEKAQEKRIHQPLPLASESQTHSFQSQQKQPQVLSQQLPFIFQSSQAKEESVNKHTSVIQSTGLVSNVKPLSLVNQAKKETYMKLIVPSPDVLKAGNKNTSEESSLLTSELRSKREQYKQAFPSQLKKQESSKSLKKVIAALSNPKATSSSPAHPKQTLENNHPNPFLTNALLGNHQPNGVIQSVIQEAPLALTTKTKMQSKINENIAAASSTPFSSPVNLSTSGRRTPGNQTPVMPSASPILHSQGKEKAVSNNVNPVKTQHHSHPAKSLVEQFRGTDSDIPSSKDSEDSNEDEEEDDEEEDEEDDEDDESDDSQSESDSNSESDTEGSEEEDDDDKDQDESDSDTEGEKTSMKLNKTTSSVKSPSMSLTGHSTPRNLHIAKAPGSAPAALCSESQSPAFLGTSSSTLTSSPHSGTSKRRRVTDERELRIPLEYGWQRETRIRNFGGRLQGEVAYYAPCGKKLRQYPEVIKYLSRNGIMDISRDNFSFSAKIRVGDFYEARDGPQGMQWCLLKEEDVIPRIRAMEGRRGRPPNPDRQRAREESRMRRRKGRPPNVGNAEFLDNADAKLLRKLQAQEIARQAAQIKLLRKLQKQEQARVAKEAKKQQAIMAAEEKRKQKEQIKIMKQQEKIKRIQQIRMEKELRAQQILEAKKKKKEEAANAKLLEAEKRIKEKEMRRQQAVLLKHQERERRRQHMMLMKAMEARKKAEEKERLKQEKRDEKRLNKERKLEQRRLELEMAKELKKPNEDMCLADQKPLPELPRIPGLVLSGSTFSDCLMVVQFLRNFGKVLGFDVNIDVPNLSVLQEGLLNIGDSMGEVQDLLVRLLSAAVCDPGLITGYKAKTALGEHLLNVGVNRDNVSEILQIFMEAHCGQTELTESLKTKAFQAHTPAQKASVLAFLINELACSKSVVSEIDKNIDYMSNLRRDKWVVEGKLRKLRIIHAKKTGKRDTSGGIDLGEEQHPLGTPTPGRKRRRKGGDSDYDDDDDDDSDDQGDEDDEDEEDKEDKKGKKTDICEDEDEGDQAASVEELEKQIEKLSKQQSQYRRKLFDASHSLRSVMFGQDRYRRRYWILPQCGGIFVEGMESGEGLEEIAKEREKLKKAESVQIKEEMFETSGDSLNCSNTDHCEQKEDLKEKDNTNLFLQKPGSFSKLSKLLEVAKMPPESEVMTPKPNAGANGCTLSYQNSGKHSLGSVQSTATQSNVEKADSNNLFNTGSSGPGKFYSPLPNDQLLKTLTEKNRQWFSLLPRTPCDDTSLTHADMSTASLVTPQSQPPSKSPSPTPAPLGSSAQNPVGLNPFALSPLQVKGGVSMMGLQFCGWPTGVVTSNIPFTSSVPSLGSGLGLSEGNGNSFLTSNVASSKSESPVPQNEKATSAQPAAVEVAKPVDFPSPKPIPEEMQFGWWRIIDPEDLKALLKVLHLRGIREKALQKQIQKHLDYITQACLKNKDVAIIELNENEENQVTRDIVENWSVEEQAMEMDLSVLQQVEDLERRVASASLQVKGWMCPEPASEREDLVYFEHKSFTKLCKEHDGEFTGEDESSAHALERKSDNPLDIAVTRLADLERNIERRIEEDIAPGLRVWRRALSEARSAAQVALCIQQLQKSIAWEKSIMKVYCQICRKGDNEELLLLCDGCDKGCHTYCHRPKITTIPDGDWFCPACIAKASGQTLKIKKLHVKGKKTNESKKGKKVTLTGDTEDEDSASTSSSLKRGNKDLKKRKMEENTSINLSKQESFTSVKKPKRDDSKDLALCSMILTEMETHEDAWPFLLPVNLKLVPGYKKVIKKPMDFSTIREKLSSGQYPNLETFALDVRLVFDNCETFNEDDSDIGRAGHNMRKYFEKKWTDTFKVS
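Multi-concentration screen (max 110 uM) measuring displacement of acetylated histone H3 peptide from BAZ2B by AlphaScreen, using 50 nM protein, 50 nM peptide and 10 ug/mL streptavidin donor plus Ni-chelate acceptor beads.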
Active calls of the source: *; ? = inconclusive; . = no result shown; [ ] = dose if it differs, or a comment. The call rests on the fitted dose curve; in most records, active means well fitted curve in the direction sought with a large enough effect; inconclusive means small, poorly fitted or top-dose-only effect, or another doubt; inactive means no such curve, though single readings can be large; an effect the other way counts as inactive or inconclusive. Potency means the concentration at half of the fitted maximal effect.

SMILES | G9a inh | JMJD2A Tudor | Sfp PPTase inh | HP1b chromo inh | BAZ2B block
NC(=O)C[C@@H]1NC(=O)c2cc([N+](=O)[O-])cc(F)c2NCCCC[C@@H](C(N)=O)NC(=O)[C@H](CO)NC1=O | 50.1µM* | . | 3.4% | . | ?
COc1ccc(CCNC(=O)c2c([S-])n(-c3ccc(C)cc3)c3cccc[n+]23)cc1 | ? | ? | -0.7% | -6.8% | -15.6%
O=S(=O)(NCc1ccccc1)c1cccc2nsnc12 | 2.7% | -14.1% | -0.5% | 38.4% | -35.3%
Cc1nc(N2CCOCC2)c2nc(-c3ccccc3)n(CCCN3CCOCC3)c2n1 | . | . | 27.7% | . | .
CCCOc1ccc(/C=N/Nc2ccccn2)cc1OC | -2.4% | -8.2% | ? | 40.5% | -3.5%
O=C(O)c1ccc(/C=C2\SC(=S)N(Nc3ccccc3)C2=O)cc1 | 50.1µM* | -23.2% | -23.8% | -5.1% | ?
CSCCC(C(=O)N1C[C@]2(C)C[C@H]1CC(C)(C)C2)N1C(=O)c2ccccc2C1=O (some centres undefined) | 22.2%[0.501 µM] | -25.0% | -3.6% | -1.8% | -30.0%
COc1ccc(CC(=O)Nc2nccs2)cc1S(=O)(=O)N1CCOCC1 | . | -2.3% | . | 17.0% | .
Nc1ncnc2oc(-c3ccoc3)c(-c3ccco3)c12 | . | 50.1µM* | . | 56.2µM* | .
COc1cccc(Nc2sc(C(=O)c3ccc(Cl)cc3)c(N)c2C(=O)NCCc2ccc(OC)c(OC)c2)c1 | 10µM* | ? | . | -15.9% | ?
NC(N)=N/N=C(\N=Nc1ccccc1)c1ccc(Cl)cc1 | . | 22.4µM* | . | ? | .
Cc1ccc(S(=O)(=O)NNC(=O)Nc2cccc(C)c2C)c(C)c1 | 21.4% | -4.6% | 14.3% | 32.7% | 0.2%
COc1ccccc1OCC(=O)NCc1n[nH]c(=O)c2ccccc12 | 11.2%[0.501 µM] | 2.1% | . | 33.6% | 10.1%
CCN(Cc1ccccc1)C(=O)C1CCN(S(=O)(=O)c2ccc3c(c2)CCCN3C(C)=O)CC1 | 8.0%[59 µM] | 0.6% | . | 25.4%[57 µM] | 2.1%
CC1CC(C)CN(CCCOc2ccccc2[N+](=O)[O-])C1 (centres undefined) | 14.1µM* | 31.6µM* | -68.0% | ? | -30.0%
Cc1ccc(C(=O)N(c2ccccn2)C(C)c2ccco2)cc1C (centres undefined) | -4.8%[59 µM] | 26.2% | 10.4% | 22.4% | -22.1%
CCN1CCN(Cc2ccc(NC(=O)c3ccc(C)c(NC(=O)c4c[nH]c5cc(C(F)(F)F)ccc5c4=O)c3)cc2C(F)(F)F)CC1 | ? | -22.5% | 79.4µM* | 5.1% | ?
COc1ccc(NC(=O)C(CCSC)NC(N)=O)cc1Cl (centres undefined) | 2.3% | -8.8% | 21.4% | 19.2% | -10.8%
COc1ccc(O)c(/C=N/NC(=S)Nc2cccc(S(=O)(=O)N(C)C)c2)c1 | ? | 22.4µM* | -8.4% | -32.1% | 7.94µM*
CCOc1ccc2nc(Cl)sc2c1 | 35.5µM* | -2.8% | -33.4% | 1.9% | 15.1%
S=C(NCCc1ccc(Cl)cc1)NCc1ccco1 | 50.1µM* | -31.9% | ? | -13.6% | -35.2%
COc1cccc(-c2nnc(N)o2)c1 | 0.8% | -5.8% | 9.9% | 21.1% | -1.7%
Cc1ccc(C2(C)NC(=O)N(CC(=O)Nc3ccccc3N3CCCCC3)C2=O)cc1 (centres undefined) | -47.8% | -28.3% | . | 5.4% | -4.5%
CSc1ncc(CN2CCCC(C(=O)Nc3ccc(-c4ccco4)cc3)C2)cn1 (centres undefined) | 10µM* | ? | 14.1µM* | -20.2%[57 µM] | ?
CC(C)Sc1nnc(CNC(=O)C23CC4CC(CC(C4)C2)C3)n1C1CCCCC1 | 20µM* | -27.3% | -6.3% | 17.2% | 7.7%
SMILES | G9a inh | JMJD2A Tudor | Sfp PPTase inh | HP1b chromo inh | BAZ2B block
CC1=NN2C(=N)/C(=C\c3cc(C)n(-c4cccc(C)c4)c3C)C(=O)N=C2S1 | -8.5% | -12.6% | -17.5% | 27.0% | -2.4%
CC(C)(C)c1ccc(OCC(=O)Nc2ccc3c4c(cccc24)C(=O)NC3=O)cc1 | . | 79.4µM* | 9.8% | 8.3% | -5.0%
COc1ccc(/C=C/C(=O)c2cc(Cl)ccc2O)c(OC)c1 | . | ? | ? | ? | 25.1µM*
CC(C)C[C@H](NC(=O)c1[nH]cnc1C(=O)N[C@@H](C)C(=O)OC(C)(C)C)C(=O)OC(C)(C)C | 26.5%[12.7 µM] | -17.9% | 33.3% | 45.6% | 8.9%
Cc1ccc(/C=N/n2c(-c3ccc(Cl)cc3)n[nH]c2=S)o1 | . | ? | -4.7% | 35.1% | -11.3%
CC(C)n1c(O)c(N=NC(=O)Cc2csc(N3CCOCC3)n2)c2ccccc21 | ? | -25.2% | -2.3% | 19.1% | 39.8µM*
COC(=O)c1cc(O)cc(OC)c1Oc1cc(C)cc(O)c1C(=O)O | ? | 20µM* | 56.2µM* | ? | 8.91µM*
COc1cc2nc(SCc3ccc(Cl)cc3Cl)n(Cc3cccs3)c(=N)c2cc1OC | . | -17.7% | 5.0% | 19.6% | -5.8%
Cc1cc(C(=O)COC(=O)c2ccc(O)cc2)c(C)n1CC(F)(F)F | 13.6%[2.33 µM] | ? | . | ? | ?
O=C(CCN1C(=O)c2ccccc2C1=O)CN1CCOCC1 | 50.1µM* | -32.3% | 8.6% | -6.5% | 6.4%
Nc1ncnc2oc(-c3ccco3)c(-c3ccco3)c12 | 5.62µM* | 56.2µM* | 20µM* | -32.5% | 56.2µM*
COc1cccc(C(=O)/C=C/Nc2ccc(S(=O)(=O)Nc3onc(C)c3C)cc2)c1 | ? | -15.6% | 9.3% | 19.2% | ?
CCOC(=O)NC(NC(=S)Nc1ccccc1OC)C(Cl)(Cl)Cl (centres undefined) | ? | -18.1%[57.1 µM] | 3.6% | -6.0% | -20.5%
CC1CCC2(CC1)NC(CO)(CO)CO2 (centres undefined) | -8.5%[59 µM] | -9.9%[57.1 µM] | 12.3% | 16.1% | -5.1%
Cc1c(C#N)c2ccccc2n1CC(=O)N1CCCc2ccccc21 | 3.4% | -12.3% | 21.6% | 11.8% | -3.5%
NC(=S)N/N=C\c1ccccc1OCc1ccccc1 | -19.2%[59 µM] | -27.8% | -2.6% | -16.2% | ?
O=C(Nc1nccs1)c1cc([N+](=O)[O-])ccc1Cl | . | -13.6% | 5.9% | 23.9% | -24.7%
Cc1ccc(-c2nnn(CC(=O)N(CC(=O)NC3CCCC3)c3ccc(F)c(Cl)c3)n2)o1 | ? | -6.1% | 19.6% | 20.4% | -1.0%

Bioassay records deposited in PubChem by National Center for Advancing Translational Sciences (NCATS).
